# Assay results from the supplement of paper PMC10498489.
# The whole screen tested about 2,300 compounds, of which about 330 (14%) showed activity.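 Rule for the calls: active = median modified Z-score above 1.96; inactive = 1.96 or below.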 Only a sample is shown.
# System: HepG2 Srxn1-GFP reporter cells (+30 nM CDDO-Me)
# Experiment: Srxn1-GFP intensity median modified Z-score relative to plate median; higher = stronger NRF2 / oxidative stress reporter activation, active = hit call of the paper
# Details: 10 µM; exposure time: 24h
# Method in brief: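 Each value is the replicate median of a per-plate modified Z-score for GFP intensity in HepG2 Srxn1-GFP BAC reporter cells. The cells (20,000 per well, 96-well plates, three replicate plates) received compound at 10 μM together with an NRF2 activator at 30 nM for 24 h, in ≤0.1% DMSO. Cytoplasmic GFP was quantified per cell from confocal images of formaldehyde-fixed, Hoechst-stained cells, leaving out images with fewer than 100 cells, and scaling used 1.4826 × median absolute deviation.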
row,SMILES,Srxn1-GFP intensity median modified Z-score
1,CN(C/C=C/c1ccccc1)Cc1cccc2ccccc12 [euspeclibcmpd791],0.553 (inactive)
2,NCCCCC(NC(CCc1ccccc1)C(=O)O)C(=O)N1CCCC1C(=O)O (stereo unspecified) [euspeclibcmpd423],0.0552 (inactive)
3,CCCc1nc2c(C)cc(-c3nc4ccccc4n3C)cc2n1Cc1ccc(-c2ccccc2C(=O)O)cc1 [euspeclibcmpd729],3.15 (active)
4,COc1ccc(-c2coc3cc(O)ccc3c2=O)c(OC)c1 [euspeclibcmpd1838],1.83 (inactive)
5,Nc1c(Br)cc(Br)cc1CNC1CCC(O)CC1 (stereo unspecified) [euspeclibcmpd1118],-0.575 (inactive)
6,CC1CCC2(C(=O)O)CCC3(C)C(=CCC4C5(C)CC(O)C(O)C(C)(CO)C5CCC43C)C2C1C (stereo unspecified) [euspeclibcmpd1959],-0.237 (inactive)
7,N=C(N)NCC1COC2(CCCCC2)O1 (stereo unspecified) [euspeclibcmpd1929],-0.0176 (inactive)
8,O=c1ccc2ccccc2o1 [euspeclibcmpd1076],-0.351 (inactive)
9,CC1C(=O)CCC2[C@]3(C)CC[C@@]4(C)C5CC(C)(C)CC[C@]5(C)CC[C@]4(C)C3CC[C@]12C (stereo partly drawn) [euspeclibcmpd1606],-0.261 (inactive)
10,O=C(/C=C/c1ccccc1)c1ccc(O[C@@H]2O[C@H](CO)[C@@H](O)[C@H](O)[C@H]2O)cc1O [euspeclibcmpd1690],-0.0185 (inactive)
11,C=CCOC(Cn1ccnc1)c1ccc(Cl)cc1Cl (stereo unspecified) [euspeclibcmpd2390],6.42 (active)
12,CCCCCCCCCCCCCCCC(=O)OC[C@H](NC(=O)C(Cl)Cl)[C@H](O)c1ccc([N+](=O)[O-])cc1 [euspeclibcmpd52],0.231 (inactive)
13,CC(C)C(NC(=O)[C@H](CC(=O)O)NC(=O)[C@H](CCCCN)NC(=O)[C@@H](N)CCCN=C(N)N)C(=O)N[C@@H](Cc1ccc(O)cc1)C(=O)O (stereo partly specified) [euspeclibcmpd1282],-0.1 (inactive)
14,COc1ccc2c(c1)O[C@H]1c3ccc(OC)cc3OC[C@@H]21 [euspeclibcmpd1733],-0.45 (inactive)
15,CC(=O)OCC(COC(C)=O)OC(C)=O [euspeclibcmpd301],0.397 (inactive)
16,CC(CCC(=O)O)[C@H]1CCC2C3CC[C@@H]4CCCC[C@]4(C)C3CC[C@@]21C (stereo partly specified) [euspeclibcmpd1329],1.64 (inactive)

row,SMILES,Srxn1-GFP intensity median modified Z-score
1,Cc1cc(=O)oc2cc(O)c(O)cc12 [euspeclibcmpd1370],-0.517 (inactive)
2,CC(=O)O[C@H]1CC[C@@]2(C)C(=CCC3C2CC[C@@]2(C)C3CC[C@@H]2C(C)CCCC(C)C)C1 (stereo partly specified) [euspeclibcmpd2217],-0.115 (inactive)
3,COc1cc(O)c2c(=O)cc(-c3ccc(O)cc3)oc2c1 [euspeclibcmpd2253],0.0845 (inactive)
4,OCc1cc(O)c2c(O)c3c(O[C@@H]4O[C@H](CO)[C@@H](O)[C@H](O)[C@H]4O)cccc3c(O[C@@H]3O[C@H](CO)[C@@H](O)[C@H](O)[C@H]3O)c2c1 [euspeclibcmpd932],0.277 (inactive)
5,COc1ccc2c(=O)c(OC)c(-c3ccccc3)oc2c1 [euspeclibcmpd1977],0.483 (inactive)
6,COc1ccc2c(c1)OCC(Cc1ccc(OC)c(OC)c1)C2=O (stereo not drawn) [euspeclibcmpd1645],15.4 (active)
7,CC(C)(C)O[C@H]1C[C@@H](O)C1,1.93 (inactive)
8,COC(=O)C[C@H]1C(C)(C)[C@@H](OC(C)=O)C2CC3=C4CC(=O)O[C@@H](c5ccoc5)[C@]4(C)CCC3[C@@]1(C)C2=O (stereo partly specified) [euspeclibcmpd1559],0.833 (inactive)
9,O=c1c(O)cc2c(O)oc3c(=O)c(O)cc4c(O)oc1c2c43 [euspeclibcmpd1077],0.204 (inactive)
10,O=C(O)c1cc(N=Nc2ccc(S(=O)(=O)N=c3cccc[nH]3)cc2)ccc1O [euspeclibcmpd280],-0.614 (inactive)
11,N=C(N)N=C(N)N1CCOCC1 [euspeclibcmpd1191],-0.583 (inactive)
12,O=C(O)C1CC([C@H]2CCCCN2)CN2CCCCC12 (stereo partly specified) [euspeclibcmpd1560],0.315 (inactive)
13,N[C@@H]1CCCC[C@H]1N [euspeclibcmpd2386],1.79 (inactive)
14,CC(=O)OCC(CCn1cnc2c[nH]c(=N)nc21)COC(C)=O [euspeclibcmpd712],0.533 (inactive)
15,CC(=O)OC=C1CSC2C(N)C(=O)N2C1C(=O)O (stereo unspecified) [euspeclibcmpd1380],-0.0231 (inactive)
